# Data from publication PMC8384837, “Expanding the binding specificity for RNA recognition by a PUF domain”.
# Substitutions are numbered along the chain they refer to.
# Key:
# Assay in all cases: yeast three-hybrid, YBZ-1, SC-Leu-His + 0.5 mM 3-AT, 4 days
# Conditions in all cases: tags: N-Gal4 AD-HA kept; label: inside an RPR1-promoter hybrid RNA with tandem MS2 sites; ssRNA
# PUM1 PUF domain R3-FFG = PUM1 PUF domain R3-FFG (Homo sapiens, UniProt Q14671 828-1176, C935F;R936F;Q939G)
# In short: (§1)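 The interaction score is the log change in variant frequency from input to selection. Scores were computed in log2 with a pseudocount of 1 for absent variants, using Illumina sequencing of PCR-amplified repeat regions. The input came from four days on SC-Leu and the selection from four days on SC-Leu-His + 0.5 mM 3-AT. The cells were strain YBZ-1 (LexA–MS2 coat fusion, HIS3 reporter) co-expressing Pumilio-1 PUF domain libraries and matching RNA elements from a centromeric plasmid.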
# PUM1 PUF domain R3-LWV = PUM1 PUF domain R3-LWV (Homo sapiens, UniProt Q14671 828-1176, C935L;R936W;Q939V)
# In short: as §1
# PUM1 PUF domain R5-KFC = PUM1 PUF domain R5-KFC (Homo sapiens, UniProt Q14671 828-1176, C1007K;R1008F;Q1011C)
# In short: as §1
# PUM1 PUF domain R6-MWR = molecular target: T1, PUM1 PUF domain R6-MWR (Homo sapiens, UniProt Q14671 828-1176, N1043M;Y1044W;Q1047R)
# T1 sequence: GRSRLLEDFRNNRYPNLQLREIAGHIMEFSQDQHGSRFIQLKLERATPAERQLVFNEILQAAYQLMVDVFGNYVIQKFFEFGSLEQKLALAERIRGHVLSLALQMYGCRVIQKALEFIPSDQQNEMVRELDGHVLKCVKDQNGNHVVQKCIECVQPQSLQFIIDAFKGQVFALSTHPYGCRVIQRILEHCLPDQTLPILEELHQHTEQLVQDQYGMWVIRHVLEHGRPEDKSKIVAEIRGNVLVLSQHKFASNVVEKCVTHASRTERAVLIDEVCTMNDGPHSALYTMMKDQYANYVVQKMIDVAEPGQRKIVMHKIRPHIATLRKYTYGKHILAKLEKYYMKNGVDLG
# In short: as §1
# PUM1 PUF domain R3-DWE = PUM1 PUF domain R3-DWE (Homo sapiens, UniProt Q14671 828-1176, C935D;R936W;Q939E)
# In short: as §1
# PUM1 PUF domain R5-RRE = PUM1 PUF domain R5-RRE (Homo sapiens, UniProt Q14671 828-1176, C1007R;Q1011E)
# In short: as §1
# PUM1 PUF domain R5-KFW = PUM1 PUF domain R5-KFW (Homo sapiens, UniProt Q14671 828-1176, C1007K;R1008F;Q1011W)
# In short: as §1
# PUM1 PUF domain R6-TWQ = molecular target: T2, PUM1 PUF domain R6-TWQ (Homo sapiens, UniProt Q14671 828-1176, N1043T;Y1044W)
# T2 sequence: T1 sequence with M216T, R220Q
# In short: as §1
# PUM1 PUF domain R3-RRL = PUM1 PUF domain R3-RRL (Homo sapiens, UniProt Q14671 828-1176, C935R;Q939L)
# In short: as §1
# PUM1 PUF domain R7-GPK = PUM1 PUF domain R7-GPK (Homo sapiens, UniProt Q14671 828-1176, S1079G;N1080P;E1083K)
# In short: as §1
# PUM1 PUF domain R5-RRE, sequence (Q14671 828-1176 C1007R/Q1011E): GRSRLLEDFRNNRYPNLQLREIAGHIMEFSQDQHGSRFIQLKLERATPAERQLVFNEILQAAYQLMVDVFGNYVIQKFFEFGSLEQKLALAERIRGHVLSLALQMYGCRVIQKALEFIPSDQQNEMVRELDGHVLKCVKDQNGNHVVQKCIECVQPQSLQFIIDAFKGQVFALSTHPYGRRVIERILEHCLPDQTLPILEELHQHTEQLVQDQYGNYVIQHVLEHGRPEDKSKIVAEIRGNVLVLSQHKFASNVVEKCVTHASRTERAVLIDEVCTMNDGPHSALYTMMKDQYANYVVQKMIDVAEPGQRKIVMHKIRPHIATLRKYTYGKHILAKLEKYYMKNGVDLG
sequence,measurement,setting,value
GGCUAGAACUAGUGGAUCCCCCGGCGCCCGGCGGCUCGAGCCCGGGUAAGUGUAAGUAGUCUGCAUGCCGCCGGGCGCCAUGCCUGCAGGUCGACUCUAGAAAACAUG,binding signal,PUM1 PUF domain R3-FFG,7.59 log2 enrichment (interaction score)
same,binding signal,PUM1 PUF domain R3-LWV,4 log2 enrichment (interaction score)
GGCUAGAACUAGUGGAUCCCCCGGCGCCCGGCGGCUCGAGCCCGGGUAAGUGUAAAUAGUCUGCAUGCCGCCGGGCGCCAUGCCUGCAGGUCGACUCUAGAAAACAUG,binding signal,PUM1 PUF domain R5-KFC,5.41 log2 enrichment (interaction score)
same,binding signal,PUM1 PUF domain R6-MWR,7.74 log2 enrichment (interaction score)
same,binding signal,PUM1 PUF domain R3-DWE,2.3 log2 enrichment (interaction score)
same,binding signal,PUM1 PUF domain R5-RRE,1.27 log2 enrichment (interaction score)
same,binding signal,PUM1 PUF domain R5-KFW,3.83 log2 enrichment (interaction score)
same,binding signal,PUM1 PUF domain R3-FFG,3.38 log2 enrichment (interaction score)
same,binding signal,PUM1 PUF domain R3-LWV,3.07 log2 enrichment (interaction score)
GGCUAGAACUAGUGGAUCCCCCGGCGCCCGGCGGCUCGAGCCCGGGUAAGUGUGAAUAGUCUGCAUGCCGCCGGGCGCCAUGCCUGCAGGUCGACUCUAGAAAACAUG,binding signal,PUM1 PUF domain R5-RRE,2.27 log2 enrichment (interaction score)
GGCUAGAACUAGUGGAUCCCCCGGCGCCCGGCGGCUCGAGCCCGGGUAAGUGAAAAUAGUCUGCAUGCCGCCGGGCGCCAUGCCUGCAGGUCGACUCUAGAAAACAUG,binding signal,PUM1 PUF domain R6-MWR,3.34 log2 enrichment (interaction score)
same,binding signal,PUM1 PUF domain R6-TWQ,2.43 log2 enrichment (interaction score)
GGCUAGAACUAGUGGAUCCCCCGGCGCCCGGCGGCUCGAGCCCGGGUAAGUGUAAUUAGUCUGCAUGCCGCCGGGCGCCAUGCCUGCAGGUCGACUCUAGAAAACAUG,binding signal,PUM1 PUF domain R3-RRL,3.07 log2 enrichment (interaction score)
same,binding signal,PUM1 PUF domain R3-FFG,3.8 log2 enrichment (interaction score)
same,binding signal,PUM1 PUF domain R3-LWV,3.36 log2 enrichment (interaction score)
GGCUAGAACUAGUGGAUCCCCCGGCGCCCGGCGGCUCGAGCCCGGGUAAGUGUUAAUAGUCUGCAUGCCGCCGGGCGCCAUGCCUGCAGGUCGACUCUAGAAAACAUG,binding signal,PUM1 PUF domain R5-KFC,5.65 log2 enrichment (interaction score)
same,binding signal,PUM1 PUF domain R5-RRE,5.72 log2 enrichment (interaction score)
GGCUAGAACUAGUGGAUCCCCCGGCGCCCGGCGGCUCGAGCCCGGGUAAGUGUCAAUAGUCUGCAUGCCGCCGGGCGCCAUGCCUGCAGGUCGACUCUAGAAAACAUG,binding signal,PUM1 PUF domain R5-KFC,3.89 log2 enrichment (interaction score)
same,binding signal,PUM1 PUF domain R5-RRE,4.96 log2 enrichment (interaction score)
same,binding signal,PUM1 PUF domain R5-KFW,4.73 log2 enrichment (interaction score)
GGCUAGAACUAGUGGAUCCCCCGGCGCCCGGCGGCUCGAGCCCGGGUAAGUUUAAAUAGUCUGCAUGCCGCCGGGCGCCAUGCCUGCAGGUCGACUCUAGAAAACAUG,binding signal,PUM1 PUF domain R7-GPK,3.11 log2 enrichment (interaction score)
GGCUAGAACUAGUGGAUCCCCCGGCGCCCGGCGGCUCGAGCCCGGGUAAGUGCAAAUAGUCUGCAUGCCGCCGGGCGCCAUGCCUGCAGGUCGACUCUAGAAAACAUG,binding signal,PUM1 PUF domain R6-MWR,2.97 log2 enrichment (interaction score)
